Reference: PubChem BioAssay AID651739 (Broad Institute, 2012)
The campaign covered roughly 5,600 compounds. About 4,100 (73%) were called active. Not shown: some 4% with an inconclusive outcome.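 Rule for the calls: active = mean replicate inhibition above about 95% and at least 55% of replicates individually reaching it (limit read from the data); inconclusive = only one of the two criteria is met; inactive = neither criterion is met.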 The set was probably picked from earlier hits. These entries were drawn from the full list.

Experiment: T. cruzi intracellular proliferation inhibitors, confirmation, cell-based, NIH3T3 host, beta-gal parasite, luminescence, cherry-pick (AID 651739)
Conditions: T. cruzi beta-gal in NIH3T3, GalScreen luminescence, 90 h; at 8.35 µM; stronger effect = higher value

SMILES	inhibition
C[C@H]1CN([C@@H](C)CO)S(=O)(=O)c2ccc(C#CC3CCCC3)cc2O[C@@H]1CN(C)C(=O)c1cccc(F)c1	96.6% (active)
CO[C@H](CN(C)S(=O)(=O)c1ccc(Cl)cc1)[C@@H](C)CN(Cc1ccccc1Cl)[C@H](C)CO	110% (active)
C[C@@H]1CN([C@@H](C)CO)S(=O)(=O)c2ccc(C#Cc3ccc(F)cc3)cc2O[C@H]1CN(C)S(C)(=O)=O	85.8% (inactive)
O=C(c1cnccn1)N1CC[C@@H]2[C@H](CO)Nc3ccc(-c4cccc(F)c4)cc3[C@@H]21	109% (active)
C[C@H]1CN([C@@H](C)CO)S(=O)(=O)c2ccc(C#Cc3cccc(F)c3)cc2O[C@@H]1CN(C)S(=O)(=O)c1cn(C)cn1	102% (active)
C[C@@H]1CN([C@@H](C)CO)C(=O)c2cc(NC(=O)Nc3cccc4ccccc34)ccc2O[C@H]1CN(C)Cc1ccc(Oc2ccccc2)cc1	103% (active)
C[C@H](O)C#Cc1ccc([C@H]2[C@H]3CN(S(=O)(=O)Cc4ccccc4)CCCCN3[C@H]2CO)cc1	72.1% (inactive)
N#C[C@H]1[C@@H](c2ccc(C3=CCCCC3)cc2)[C@@H](CO)N1C(=O)NC1CCCCC1	105% (active)
C[C@@H]1CCCCO[C@H](CN(C)Cc2ccc(Cl)c(Cl)c2)[C@H](C)CN([C@@H](C)CO)C(=O)c2cc(NC(=O)C3CCCCC3)ccc2O1	97.4% (active)
Cc1cccc(-c2ccc([C@H]3[C@@H](CO)N4CCCCN(Cc5cncnc5)C[C@H]34)cc2)c1	84.9% (inactive)
COc1ccccc1NC(=O)N1CCCCN2[C@H](C1)[C@H](c1ccc(-c3ccccc3)cc1)[C@@H]2CO	109% (active)
C[C@H](CO)N1C[C@H](C)[C@@H](CN(C)Cc2ccc(C(=O)Nc3ccccc3N)cc2)Oc2c(NC(=O)c3ccc(-c4nccs4)cc3)cccc2C1=O	99.3% (active)
O=C(Nc1ccc(-c2ccccc2)cc1)[C@H]1[C@H](CO)[C@H]2Cn3c(cccc3=O)[C@H]2N1CC1CC1	101% (active)
CNC[C@H]1OCCCC[C@H](C)Oc2ccc(NC(=O)Nc3c(C)noc3C)cc2C(=O)N([C@H](C)CO)C[C@H]1C	104% (active)
Cc1ccc(S(=O)(=O)N2C[C@@H](O)COC[C@@H]3O[C@H](CC(=O)NCc4ccc(Cl)c(Cl)c4)CC[C@H]32)cc1	103% (active)
Cc1ccccc1-c1ccc([C@H]2[C@H]3CN(S(=O)(=O)c4ccc(F)cc4)CCCCN3[C@H]2CO)cc1	97.2% (active)
OC[C@@H]1[C@H](c2ccc(C#Cc3ccccc3)cc2)[C@@H]2CN(Cc3cncnc3)CCCCN12	104% (active)
COc1ccc(C#Cc2ccc([C@@H]3[C@@H](CO)N4CCCCN(C(=O)c5ccncc5)C[C@@H]34)cc2)cc1	80.6% (inactive)
C[C@@H]1CN([C@H](C)CO)S(=O)(=O)c2ccc(C#Cc3ccncc3)cc2O[C@@H]1CN(C)S(=O)(=O)c1ccc(F)cc1	70.2% (inactive)
Cc1cc(C(=O)Nc2cccc3c2O[C@@H](CN(C)Cc2ccc(C(=O)Nc4ccccc4N)cc2)[C@H](C)CN([C@@H](C)CO)C3=O)n(C)n1	105% (active)
COCCNC[C@@H]1[C@H](c2ccccc2)[C@H](CO)N1c1nc(C)c(C)s1	95.7% (active)

SMILES	inhibition
C[C@H](CO)N1C[C@H](C)[C@H](CN(C)C(=O)Nc2ccc3c(c2)OCO3)Oc2ncc(C#Cc3cccc(F)c3)cc2C1=O	85.5% (inactive)
Cc1ccc(S(=O)(=O)N(C)C[C@@H]2Oc3ncc(-c4cc5ccccc5o4)cc3C(=O)N([C@H](C)CO)C[C@@H]2C)cc1	105% (active)
CC(C)(C)[S@@](=O)N1Cc2cc(C(=O)NCc3ccc4c(c3)OCO4)nc(-c3cccc(-c4ccccc4)c3)c2[C@H]1CCO	105% (active)
O=C(C1CCCC1)N1CCCCN2[C@@H](CO)[C@H](c3ccc(-c4cccc(F)c4)cc3)[C@@H]2C1	112% (active)
C[C@@H]1CCCCO[C@H](CN(C)C(=O)Nc2ccc(C(F)(F)F)cc2)[C@H](C)CN([C@H](C)CO)C(=O)c2cc(NC(=O)Nc3ccc(C(F)(F)F)cc3)ccc2O1	109% (active)
C[C@@H]1CCCCO[C@@H](CN(C)S(=O)(=O)c2ccc(Cl)cc2)[C@H](C)CN([C@@H](C)CO)C(=O)c2cc(NC(=O)Cc3ccccc3)ccc2O1	108% (active)
CC(=O)N1CC[C@@H]2[C@H](CO)Nc3ccc(C#Cc4ccccc4F)cc3[C@@H]21	70.2% (inactive)
O=C(c1cccc(F)c1)N1CC[C@@H]2[C@@H](CO)Nc3ccc(C#Cc4cccc(F)c4)cc3[C@@H]21	106% (active)
COc1cccc(C#Cc2ccc([C@@H]3[C@H](C#N)N[C@H]3CO)cc2)c1	101% (active)
C[C@@H]1CN([C@H](C)CO)S(=O)(=O)c2ccc(C#C[C@@H](C)O)cc2O[C@@H]1CN(C)Cc1ccc(-c2ccccc2)cc1	96.5% (active)
CCCC#Cc1ccc([C@H]2[C@H](CO)N3CCCCN(C(=O)c4ccc5c(c4)OCO5)C[C@@H]23)cc1	104% (active)
OC[C@@H]1[C@H](c2ccc(C#CC3CC3)cc2)[C@@H]2CN(CCC(F)(F)F)CCCCN12	105% (active)
C[C@@H]1CCCCO[C@@H](CN(C)CC2CC2)[C@H](C)CN([C@H](C)CO)C(=O)c2cc(NC(=O)C3CCCCC3)ccc2O1	99.2% (active)
CN(C)C(=O)c1ccc(-c2ccc([C@H]3[C@@H](CO)N4CCCCN(CC5CC5)C[C@H]34)cc2)cc1	90% (inactive)
C[C@H]1CN([C@@H](C)CO)S(=O)(=O)c2ccc(C3=CCCCC3)cc2O[C@@H]1CN(C)Cc1ccccc1	102% (active)
O=C(c1cccc(F)c1)N1CCCCN2[C@H](CO)[C@H](c3ccc(-c4ccncc4)cc3)[C@H]2C1	95.2% (active)
CCC(=O)N1CC[C@@H]2[C@@H](CO)N(C)c3ccc(-c4ccc(F)cc4)cc3[C@@H]21	102% (active)
CCCNC(=O)N(C)C[C@@H]1Oc2ncc(C#Cc3ccccc3F)cc2C(=O)N([C@@H](C)CO)C[C@H]1C	112% (active)
CC(=O)N(C)C[C@@H]1[C@@H](c2ccc(-c3ccccc3F)cc2)[C@@H](CO)N1C(C)=O	19.8% (inactive)
CCCN(C)C[C@@H]1Oc2cc(C#Cc3ccc(F)cc3)ccc2S(=O)(=O)N([C@H](C)CO)C[C@H]1C	108% (active)
